# Bioassay records: PubChem, The Scripps Research Institute Molecular Screening Center
# Rows were chosen to be rich in hits. Some 2.6% of all compounds tested hit in one or more screens of this group.
# PRMT1 inh = PRMT1 methyltransferase inhibitors, primary screen, biochemical, fluorescence polarization; recombinant PRMT1, activity-based probe fluorescence polarization; inhibition, % at 2.79 µM; 1.3% of 370,000 active; AID 652257, 2013;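 active = inhibition above about 21% made by adding two undisclosed values, limit read from the data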
# PME-1 primary = PME-1 inhibitors via competitive probe labeling, primary screen, biochemical, fluorescence polarization, FP-Rh probe, HTS; Protein phosphatase methylesterase 1 (Homo sapiens), Q9Y570; 0.53% of 320,000 active; recombinant PME-1; inhibition, % at 5.9 µM;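 active = inhibition above the campaign mean of all compounds plus 3 SD, cut at about 26% in these data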;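 also: competitive labeling of PME-1 active site by serine hydrolase directed probe; 0% = PME-1 with DMSO and 100% = wells lacking PME-1 enzyme; inhibitors block probe labeling so polarization falls and inhibition rises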
# Fam108B inh = mouse Fam108B serine hydrolase inhibitors, primary screen, counter-screen for RBBP9 inhibitor project, biochemical, fluorescence polarization. AID 1947, 2009. recombinant Fam108B, FP-Rh probe fluorescence polarization. inhibition, % at 9.51 µM. 0.33% of 300,000 active;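 active = inhibition above the screen mean inhibition plus 3 SD, computed separately per campaign, cut at about 18% in these data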;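 also: inhibitors lower polarization as less probe binds the enzyme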
# SIAE inh = human SIAE inhibitors, primary screen, biochemical, fluorescence polarization, FP-Rh probe, 1536-well HTS; SIAE FP-Rh probe binding; Sialate O-acetylesterase (Homo sapiens), Q9HAT2; 0.69% of 370,000 active; inhibition, % at 9.66 µM; AID 1053197, 2014;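 active = inhibition above a cutoff: mean of compounds within the control limits plus 3 SD of those, cut at about 17% in these data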;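 also: 0% = plate median of compound wells and 100% = probe without SIAE protein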
# Target sequence (Q9HAT2 whole entry, looked up): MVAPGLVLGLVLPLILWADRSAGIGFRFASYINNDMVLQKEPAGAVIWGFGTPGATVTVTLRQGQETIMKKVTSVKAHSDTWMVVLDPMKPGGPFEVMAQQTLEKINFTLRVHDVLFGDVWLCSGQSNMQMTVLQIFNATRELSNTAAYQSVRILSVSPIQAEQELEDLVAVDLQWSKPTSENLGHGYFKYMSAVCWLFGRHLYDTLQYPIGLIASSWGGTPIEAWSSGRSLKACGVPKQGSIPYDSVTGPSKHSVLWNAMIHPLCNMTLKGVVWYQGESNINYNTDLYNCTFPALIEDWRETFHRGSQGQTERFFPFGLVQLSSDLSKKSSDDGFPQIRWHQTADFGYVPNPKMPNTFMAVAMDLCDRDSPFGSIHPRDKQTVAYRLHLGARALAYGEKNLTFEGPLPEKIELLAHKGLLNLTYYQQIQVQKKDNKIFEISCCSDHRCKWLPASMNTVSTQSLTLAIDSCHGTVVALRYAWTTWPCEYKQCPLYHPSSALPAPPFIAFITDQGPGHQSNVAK
# TCR CD3 inh = inhibitors of human TCR-CD3 interaction, primary screen, biochemical, fluorescence, TAMRA-labeled TCR probe; inhibition, % at 9.4 µM; 0.37% of 360,000 active; T-cell receptor (TCR); AID 651800, 2012; in the data active = inhibition above about 19%;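 also: recombinant mutant TCR 2C K166C tagged with TAMRA read by polarization; 0% = receptor in buffer alone and 100% = receptor with positive control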
# PAD4 FP inh = human PAD4 inhibitors, primary screen, biochemical, fluorescence polarization, 1536-well format; Protein-arginine deiminase type-4 (Homo sapiens), Q9UM07; recombinant PAD4, RCA probe fluorescence polarization; inhibition, % at 6.36 µM; 0.41% of 330,000 active;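 active = percent inhibition above a cutoff equal to the mean of all tested compounds plus 3 SD, cut at about 15% in these data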;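 also: 0% = PAD4 with RCA probe and DMSO and 100% = probe without PAD4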
# PAD4 FP conf = human PAD4 inhibitors, confirmation, biochemical, fluorescence polarization | shares compounds with PAD4 FP inh | 28% of 1,200 active | AID 488796, 2010 | recombinant PAD4, RCA probe fluorescence polarization | inhibition, % at 6.36 µM;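 active = mean inhibition across replicates above the hit cutoff set by the earlier primary screen, cut at about 15% in these data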;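 also: inhibitors block active-site labeling by the probe so polarization falls; 0% = PAD4 with probe and DMSO and 100% = probe without PAD4 enzyme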
# * hit, by the source's call; nt = no result shown.
SMILES,PRMT1 inh,PME-1 primary,Fam108B inh,SIAE inh,TCR CD3 inh,PAD4 FP inh,PAD4 FP conf
Cc1ccc(NC(=O)CSc2ncnc3ccccc23)cc1S(=O)(=O)N1CCOCC1,12,5,-6,-6,10,9,nt
COc1cccc(C2C(C(=O)Nc3ccccc3)=C(C)N=c3s/c(=C/c4ccc(OCC(=O)O)cc4)c(=O)n32)c1 (stereo not given),30*,-14,-13,-27,11,19*,3
CC(=O)Nc1ccc(Nc2nc(Cl)nc(Nc3ccc(NC(C)=O)cc3)n2)cc1,-7,5,2,8,0,19*,1
Cc1ccc(NC(=O)CSc2nncc3ccccc23)cc1,0,-9,3,2,-2,16*,10
O=C(Nc1cccc(F)c1)O[C@@H]1CC[C@@]23CCCN2C(=O)CCC[C@H]3C1,-4,nt,nt,0,nt,nt,nt
Cc1ccc(N2C(=O)CSC23C(=O)Nc2ccccc23)cc1 (stereo not given),5,-1,-3,2,6,16*,19*
Cn1c2cc(S(C)=O)sc2c2cnn(Cc3cccc(N)c3)c(=O)c21 (stereo not given),-5,nt,nt,5,nt,nt,nt
CCOC(=O)CCS(=O)(=O)c1nc(-c2ccccc2)cc(C(F)(F)F)n1,nt,2,-5,nt,nt,9,nt
COc1cc(C2C(C#N)=C(N)Oc3n[nH]c(-c4cccnc4)c32)cc(Br)c1O (stereo not given),-3,-2,-6,2,-4,21*,-4
Cc1ccc(SCc2cc(=O)n(C)[nH]2)cc1,12,-1,2,8,-1,24*,0
Cc1sc2ccc3sccc3c2[n+]1C,77*,-8,-2,4,1,17*,14
CN(CCc1ccccn1)C(=O)c1ccc2c(c1)ncn2C1CCCCC1,2,nt,nt,2,nt,nt,nt
COc1ccc(S(=O)(=O)Nc2cccc3ccc(O)cc23)cc1,-1,6,2,5,4,-1,nt
O=C1c2cccc(O)c2C(=O)c2c(O)cccc21,nt,7,4,nt,nt,-4,nt
Cc1cc2ccccc2n1CCNC(=O)COc1ccccc1,-1,-9,5,-1,6,23*,9
Cc1cc(=O)n(CCCc2ccccc2)[nH]1,4,0,-4,7,-1,29*,-5
S=C(Nc1ccc2nsnc2c1)N1CCCCCC1,2,11,16,5,5,50*,-4
COC(=O)C12C=C3CC(c4ccc(OC)cc4)=C3C(=O)N1Cc1[nH]c3ccccc3c1C2 (stereo not given),0,nt,nt,-3,nt,nt,nt
O=C1NC(=S)SC1=Cc1ccccc1Cl,20,nt,nt,-12,1,nt,nt
COc1ccc(CNS(=O)(=O)/C=C/c2ccc(F)cc2CNC(=O)OC(C)(C)C)cc1,-3,nt,nt,-2,nt,nt,nt
CC(C(=O)O)C(=O)O,2,-1,-6,8,4,39*,1
CCOc1ccc(C2CC=C(C(=O)O)CN2S(=O)(=O)c2ccc(C)cc2)cc1 (stereo not given),2,nt,nt,-5,nt,nt,nt
Cc1cccc(NC2=C/C(=N/S(=O)(=O)c3cccs3)c3ccccc3C2=O)c1,1,16,17,16,3,28*,40*
O=C(CNS(=O)(=O)c1cc2ccccc2s1)N1CCN(c2ccccn2)CC1,-2,nt,nt,-9,nt,nt,nt
CCc1nccn1CC(=O)c1ccc(O)c(O)c1,1,nt,nt,1,nt,nt,nt
SMILES,PRMT1 inh,PME-1 primary,Fam108B inh,SIAE inh,TCR CD3 inh,PAD4 FP inh,PAD4 FP conf
CCOC(=O)[C@]12CCCC3=C1N(CCC3)C(=O)[C@@H](CC(=O)NCc1ccc(OC)c(OC)c1)C2,-3,nt,nt,-3,nt,nt,nt
O=C(NCCc1c[nH]c2ccccc12)OCc1cn(Cc2cc(F)cc(F)c2)nn1,1,nt,nt,6,nt,nt,nt
COc1ccc2ccc3c(c2c1)N=CC1(O3)N(C)c2ccccc2C1(C)C (stereo not given),nt,9,3,nt,nt,59*,6
Cc1ccc(NC2=C/C(=N\S(=O)(=O)c3cccs3)c3ccccc3C2=O)c(C)c1,nt,6,19*,nt,nt,65*,56*
CS(=O)(=O)c1cccc(C(=O)Nc2cccc(-c3nc4ccccc4[nH]3)c2)c1,4,-22,-8,-55,11,20*,16*
CCc1nnn2c1Cn1c3ccccc3c(=O)n1[C@@H](C(C)C)C2,-4,nt,nt,-1,nt,nt,nt
CC(NC(=O)c1c(O)c2ccccc2[nH]c1=O)c1ccccc1 (stereo not given),-1,-8,-2,-2,-3,16*,5
CCC(=O)Nc1ccc(C(=O)CN2C(=O)NC3(CCCCCC3)C2=O)cc1,4,-4,nt,-7,-7,30*,-3
O=C(NC1(O)C(=O)c2ccccc2C1=O)c1c(Cl)cccc1Cl,5,10,5,-4,-10,24*,37*
CCOC(=O)c1ccc(-n2[nH]c(-c3ccccc3)cc2=O)cc1,0,9,0,8,0,40*,-16
CCOC(=O)[C@]12CCCC3=C1N(CCC3)C(=O)[C@@H](CC(=O)NCc1cccc(C(F)(F)F)c1)C2,8,nt,nt,-2,nt,nt,nt
O=C(N/N=C\c1ccc(-c2ccccc2[N+](=O)[O-])o1)C1COc2cc3ccccc3cc2O1 (stereo not given),3,-14,-16,-45,11,17*,-5
C=CCOc1c(Cl)cc(CNc2ccc(N(C)C)cc2)cc1OC,19,8,8,11,8,25*,1
CC1=NN(c2ccccc2)C(=O)/C1=C\c1cn(CCC#N)nc1-c1ccc(Cl)cc1,0,-4,0,3,-9,19*,6
COc1ccc(/C=N/NC(=O)c2cc(-c3ccccc3)nc3ccccc23)c(C(=O)O)c1OC,6,-22,-2,-11,2,-4,nt
Cc1ccc(-c2nnc(NC(=O)COc3ccc(F)cc3Cl)o2)cc1C,2,nt,nt,-1,nt,nt,nt
CC(=O)Nc1ccc(S(=O)(=O)N(C)CC(=O)OCC(=O)N2CCCCC2)cc1,-1,1,2,-4,6,-1,nt
CC(=O)CC[C@@H]1CC[C@]2(CCCN(C(=O)c3ccccc3)C2)O1,0,nt,nt,-4,nt,nt,nt
Cc1ccc(C(=O)NC2CCCC2)cc1S(=O)(=O)N1CCCCC1,-6,-2,-1,2,9,-2,nt
COc1ccc(C(=O)c2nccc3cc(OC)c(OC)cc23)cc1OC,nt,22,nt,nt,nt,61*,25*
